Screening results as filed in PubChem.
In the library only some 10% were active in any assay of this set; here they are far more common.
12-hLO inh: blocks human 12-lipoxygenase activity. P18054. Potency, µM (series often up to 57.1 µM), most hits filed as inhibitors. AID 1452. 150,000 tested, 0.12% active. purified 12-hLO, xylenol orange hydroperoxide absorbance; further: nearly all actives have a fitted effect of over 55% in size
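Purified human 12hLO (150 nM), preincubated 15 min with compound, then 40 uM arachidonic acid for 30 min, room temperature, Hepes pH 7.0 with 0.01% Triton X-100. Hydroperoxide detected by ferrous iron/xylenol orange; 573/405 nm absorbance ratio gives reaction progress.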
PNC inhibitor: perinucleolar compartment assembly inhibition | PC3M PTB-GFP, PNC prevalence imaging, 16 h; hits give low values | activity change (PNC), negative = inhibition, % at 10 µM | 140,000 tested, 3.1% active | AID 2417;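 active means readout at or below -70, meaning at least 70% loss of cells showing the perinucleolar compartment, a nuclear body marking cancer cells; inconclusive means readout between -30 and a set limit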
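Compounds are pinned in duplicate onto adhered PC3M cells stably expressing GFP-tagged PTB and incubated 16 h at 37 C. Cells are then fixed, nuclei stained with Hoechst, and PNC-positive cells counted.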
GLA inh pH 4.5: blocks human alpha-galactosidase A at pH 4.5 | 230,000 tested, under 10 active | purified enzyme, 4-MU-alpha-Gal fluorescence, pH 4.5 | activity change, negative = inhibition, % at 105 µM
Target sequence (P06280 whole entry, looked up): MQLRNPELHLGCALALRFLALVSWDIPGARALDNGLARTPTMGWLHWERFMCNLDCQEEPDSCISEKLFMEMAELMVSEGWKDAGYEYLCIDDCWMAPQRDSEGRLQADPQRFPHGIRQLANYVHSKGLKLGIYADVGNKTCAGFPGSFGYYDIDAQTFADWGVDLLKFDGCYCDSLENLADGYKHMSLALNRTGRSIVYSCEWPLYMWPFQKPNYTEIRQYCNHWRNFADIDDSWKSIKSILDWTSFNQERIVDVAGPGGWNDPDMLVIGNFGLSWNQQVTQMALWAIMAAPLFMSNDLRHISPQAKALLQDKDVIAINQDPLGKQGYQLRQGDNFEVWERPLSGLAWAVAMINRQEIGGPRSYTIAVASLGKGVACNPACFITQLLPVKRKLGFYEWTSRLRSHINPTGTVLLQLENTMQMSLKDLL
ALDH1A1 block: ALDH1A1 (human) enzyme inhibition | Purified ALDH1A1, NADH fluorescence, propionaldehyde substrate | Potency, µM (top dose mostly 75.3 µM), most hits filed as inhibitors | 220,000 tested, 7.3% active; active means well fitted inhibition curve with a large enough effect, not every such curve was filed as active; inconclusive means small, poorly fitted or top-dose-only effect, or another doubt; inactive means no such curve, though single readings can be large or run the other way
HPGD block: HPGD (human) dehydrogenase inhibition | 150,000 tested, 4.3% active | Potency, µM, actives largely listed as inhibitors | AID 894 | purified HPGD, NADH fluorescence kinetic, PGE2 substrate; active means well fitted inhibition curve with a large enough effect, not every such curve was filed as active; inconclusive means small, poorly fitted or top-dose-only effect, or another doubt; inactive means no such curve, though single readings can be large or run the other way
Target sequence (P15428 whole entry, looked up): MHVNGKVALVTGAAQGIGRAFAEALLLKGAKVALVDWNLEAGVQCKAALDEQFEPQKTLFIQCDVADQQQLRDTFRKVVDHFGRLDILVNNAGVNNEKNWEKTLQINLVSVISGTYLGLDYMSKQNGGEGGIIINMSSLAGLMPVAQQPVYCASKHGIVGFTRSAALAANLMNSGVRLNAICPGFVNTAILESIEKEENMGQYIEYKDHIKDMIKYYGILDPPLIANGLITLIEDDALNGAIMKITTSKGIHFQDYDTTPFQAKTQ
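20 nM HPGD preincubated 15 min at room temperature with compound in 50 mM Tris-HCl pH 8, 0.01% Tween 20. Started with 1 mM NAD+ and 30 uM prostaglandin E2; NADH fluorescence (360/450 nm) read 5 times over 30-s intervals, last minus first.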
GLA spleen mod: inhibitors or activators of human alpha-galactosidase in spleen homogenate; human spleen homogenate, 4MU-alpha-Gal fluorescence, 40 min; P06280; 240,000 tested, 0.008% active; Potency, µM (top dose mostly 80 µM), most hits filed as inhibitors; AID 2107
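Human spleen homogenate (1 ug) was the enzyme source, with 4-methylumbelliferyl-alpha-D-galactopyranoside (1 mM final) in pH 5.0 citrate buffer with 0.01% Tween-20. Compounds were titrated; after 40 min at 37C, NaOH/glycine stop, 4-MU fluorescence read; AC50 from Hill fits.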
Numbers stand for hits; 0 = inactive; ? = inconclusive; - = not tested or not shown; [ ] = remark or other dose. Unless noted, the call rests on the fitted dose curve; in most records, active means well fitted curve in the direction sought with a large enough effect; inconclusive means small, poorly fitted or top-dose-only effect, or another doubt; inactive means no such curve, though single readings can be large; an effect the other way counts as inactive or inconclusive.

SMILES	12-hLO inh	PNC inhibitor	GLA inh pH 4.5	ALDH1A1 block	HPGD block	GLA spleen mod
O=C(NC1CC2CCC1C2)c1ccc(CN2CCOCC2)cc1 (centres undefined)	0	?	0	?	0	0
O=c1c2ccccc2ncn1Cc1ccc(Cl)cc1	-	-	0	0	-	0
COc1ccc(S(=O)(=O)Nc2cccc(C(C)=O)c2)cc1Br	-	-	0	32µM	-	0
COC(=O)c1ccc(CSc2nc3ccccc3c(=O)n2-c2ccc(OC)c(OC)c2)o1	0	0	0	0	0	0
Cc1noc(NS(=O)(=O)c2ccc(NC(=O)CSc3nc4c(cc3C#N)CCCCC4)cc2)c1C	0	0	0	0	28µM	0
CCC(=O)NCc1cc(-c2nn(C)c(=O)c3ccccc23)ccc1C	0	0	0	0	0	0
Cc1nnc(Nc2ccc(C(=O)N3CCOCC3)cc2)c2ccccc12	0	0	0	0	16µM	0
CC(C)c1ccc(Cn2ccc3c4c(N)nc(NC5CC5)nc4ccc32)cc1	0	-	0	0	?	0
O=C1C2Sc3[nH]c(=O)sc3C(c3ccccc3)C2C(=O)N1c1ccccc1 (centres undefined)	0	0	0	?	0	0
Cc1ccc(S(=O)(=O)N2CCN(C(=O)N(C)C)CC2)cc1C	0	0	0	?	0	0
CN1CCN([C@@H]2Cc3ccccc3Sc3ccc(Cl)cc32)CC1	0	-	-	-	-	-
Cc1ccc(CNC(=O)C2c3ccccc3C(=O)N3CCc4ccccc4C23)o1 (centres undefined)	0	0	0	25.1µM	0	0
O=C1CSC(c2cccc([N+](=O)[O-])c2)N1c1ccccc1F (centres undefined)	-	-	0[21.1 µM]	?	-	0
O=C(Nc1ccc(F)cc1F)c1cccn1-c1ncc(C(F)(F)F)cc1Cl	0	0	0	0	0	0
CC(C)Oc1ccc(CCNC(=O)CC2C(=O)NCCN2C)cc1 (centres undefined)	-	-	0	-	-	0
C/C(=C\C(=O)c1ccncc1)Nc1ccccc1O	0	0	0	0	14.1µM	0
COC(=O)COc1cccc(NC(=O)c2cccs2)c1	0	-118	0	0	0	0
COc1ccc(CNC(=O)c2csc(Cc3ccc(Cl)cc3)n2)cc1	0	-106	0	0	0	0
O=c1cc(-c2cccc(F)c2)[nH]c2cc(F)ccc12	0[0.00818 µM]	-	0	0	0	0
CN(C)c1ccc(C(=S)N2CCN(C(=S)Nc3cccc4ccccc34)CC2)cc1	-	-	0	16µM	-	0
NS(=O)(=O)c1ccc(CCNC(=O)Nc2ccc(Cl)c(Cl)c2)cc1	0	0	0	0	0	0
COc1cccc(C(c2sc3ncnn3c2O)N2CC(C)OC(C)C2)c1 (centres undefined)	0	0	0	0.35µM	0	0
COc1cccc(C(=O)N2CCOCC2)c1OC	-	-	0	0	-	0
COc1ccc(NCN2C(=O)C3C4C=CC(C4)C3C2=O)cc1 (centres undefined)	-	-	0	0	-	0
O=C1C(O)=C(O)C(=O)C(O)=C1O	?	-	0	?	0	0
SMILES	12-hLO inh	PNC inhibitor	GLA inh pH 4.5	ALDH1A1 block	HPGD block	GLA spleen mod
CCOC(=O)N1CCN(C(=O)CN(c2cccc(C(F)(F)F)c2)S(=O)(=O)c2ccccc2)CC1	0	0	0	0	?	0
CCOC(=O)/C=C/C(=O)Nc1ccc(S(=O)(=O)N(C)c2ccccc2)cc1	-	-	0	25.1µM	-	0
NS(=O)(=O)c1cc2c(cc1Cl)N[C@H](Cc1ccccc1)NS2(=O)=O	0[11.4 µM]	-	-	?	0	-
Cc1cc([N+](=O)[O-])nn1CCCC(=O)NC1CCCCC1	-	-	0	0	-	0
CCOC(=O)C1=C(Nc2ccc(Br)cc2)CC(C)(O)C(C(=O)OCC)C1c1ccccc1 (centres undefined)	0	0	0	0	0	0
Cc1ccc(Oc2c(C=O)c3ccccc3n2C)cc1	0	0	0	0	0	0
COCCCN1C(=O)c2ccc(C(=O)Nc3cccc(OC)c3)cc2C1=O	0	0	0	1.6µM	0	0
O=C(O)CCc1ccc(-c2cccs2)n1CCC(=O)O	0	0	0	?	?	0
Cc1ccc(-c2nnc(CSc3nc4cc5c(cc4cc3C)OCO5)o2)cc1	0	0	0	0	17.8µM	0
O=C(Nc1sc2c(c1C(=O)O)CCCC2)c1cccs1	0	0	0	0	25.1µM	0
CCCc1nc2oc3c(NCCOCCO)ncnc3c2c2c1COC(C)(C)C2	0	-111	0	?	?	0
COc1ccc(NC(=O)/C(Cl)=C(/Cl)S(=O)(=O)Cc2ccc(C)cc2)cn1	0	0	0	2.5µM	0	0
CCC(=O)Nc1ccc(F)c(Cl)c1	0	-106	0	0	0	0
CN(C)c1ccc(NC(=O)CN2CCN(S(=O)(=O)c3cc(Cl)ccc3Cl)CC2)cc1	0	0	0	?	0	0
COc1ccc(N=C2NC(=O)/C(=C/c3ccco3)S2)cc1	-	-	0	-	-	0
S=C(NCc1ccccc1)NCc1ccccc1	?	0	0	?	14.1µM	0
COc1ccc(N2CCc3c(C)nc4c(OC)cccc4c32)cc1	-	-	0	28.2µM	-	0
Cc1ccc(C(=O)NCCn2cc(SCC(=O)Nc3cc(C)on3)c3ccccc32)cc1	0	?	0	12.6µM	0	0
COc1cc(OC)c(C2CC(=O)N3CN(c4ccccc4C)CSC3=C2C#N)cc1OC (centres undefined)	0	0	0	3.98µM	8.91µM	0
CCN(CC(=O)N1CCN(C)CC1)S(=O)(=O)c1ccc(Cl)cc1	0	-107	0	0	0	0
O=C(O)C1=C/C(=C(/c2ccccc2)c2cc(C(=O)O)c(O)c3ccccc23)c2ccccc2C1=O	0[11.4 µM]	-	-	0[13.5 µM]	0	-
CCCOCC1CC2(CC(C)(c3csc(N)n3)OC2=O)C(=O)O1 (centres undefined)	0	-118.9	0	0	0	0
COc1cccc(-c2nccc(-n3ccnc3)n2)c1	0	-	0	0	0	0
COc1ccc(S(=O)(=O)N2CCOCC2)cc1NC(=O)c1cc2c(s1)CCCC2	0	0	0	4µM	?	0
O=C(CCCN1C(=O)CCC1=O)Nc1ccc2c(c1)OCCO2	0	0	0	?	0	0
CCC(c1nnnn1Cc1ccco1)N(CCc1ccccc1)Cc1cc2cc(C)ccc2[nH]c1=O (centres undefined)	0	0	0	25µM	-	0
O=C(NCCN1CCOCC1)c1ccc2c(c1)N(Cc1ccccc1F)C(=O)CS2	0	0	0	0	0	0
Cc1nc2c(OCc3ccccc3)cccn2c1CC#N	0	-	0	0	0	0
